Sampled rows, rich in hits. Any-hit rate of the full collection: about 4.1%.
aSyn 5UTR inh: MLPCN primary screen, SNCA 5' untranslated region. alpha-synuclein 5'UTR reporter, inhibitor activity. inhibition, % (tested at 7.5 µM). 300,000 compounds, 0.82% hits. AID 1813; in the data active = inhibition above about 60%;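 also: H4 neuroglioblastoma cells stably carrying SNCA 5'UTR luciferase fusion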
KLF5 inhibitor: kruppel-like factor 5 inhibition. DLD-1 KLF5 promoter-luciferase reporter, luminescence. inhibition, % at 5 µM. 290,000 compounds, 0.23% hits. AID 1700;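 active = inhibition above a per-plate limit of that plate's mean compound inhibition plus 3 SD, cut at about 60% in these data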;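 also: higher means less KLF5 promoter-driven luciferase light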
Mdm2 MdmX PPI: disrupts the human Mdm2-MdmX interaction. O15151+Q00987. SaOS-2 split-luciferase Mdm2/MdmX complementation, luminescence. inhibition, % at 8 µM. 330,000 compounds, 3% hits. AID 485346;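 active = inhibition of at least 50% at 8 µM in the primary screen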
Target sequence (O15151 whole entry, looked up): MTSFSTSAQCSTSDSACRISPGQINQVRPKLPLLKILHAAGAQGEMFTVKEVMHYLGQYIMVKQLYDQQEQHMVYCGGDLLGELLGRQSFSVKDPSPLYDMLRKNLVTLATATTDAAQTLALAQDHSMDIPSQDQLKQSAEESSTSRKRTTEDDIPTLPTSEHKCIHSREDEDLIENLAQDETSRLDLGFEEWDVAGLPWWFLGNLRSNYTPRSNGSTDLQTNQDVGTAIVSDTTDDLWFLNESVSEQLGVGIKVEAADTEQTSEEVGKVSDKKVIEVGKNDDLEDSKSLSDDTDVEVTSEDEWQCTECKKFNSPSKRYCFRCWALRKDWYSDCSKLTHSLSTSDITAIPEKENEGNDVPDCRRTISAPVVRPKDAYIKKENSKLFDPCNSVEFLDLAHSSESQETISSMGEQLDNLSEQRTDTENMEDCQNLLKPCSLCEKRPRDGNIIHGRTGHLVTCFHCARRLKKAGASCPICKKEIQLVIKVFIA
Target sequence (Q00987 whole entry, looked up): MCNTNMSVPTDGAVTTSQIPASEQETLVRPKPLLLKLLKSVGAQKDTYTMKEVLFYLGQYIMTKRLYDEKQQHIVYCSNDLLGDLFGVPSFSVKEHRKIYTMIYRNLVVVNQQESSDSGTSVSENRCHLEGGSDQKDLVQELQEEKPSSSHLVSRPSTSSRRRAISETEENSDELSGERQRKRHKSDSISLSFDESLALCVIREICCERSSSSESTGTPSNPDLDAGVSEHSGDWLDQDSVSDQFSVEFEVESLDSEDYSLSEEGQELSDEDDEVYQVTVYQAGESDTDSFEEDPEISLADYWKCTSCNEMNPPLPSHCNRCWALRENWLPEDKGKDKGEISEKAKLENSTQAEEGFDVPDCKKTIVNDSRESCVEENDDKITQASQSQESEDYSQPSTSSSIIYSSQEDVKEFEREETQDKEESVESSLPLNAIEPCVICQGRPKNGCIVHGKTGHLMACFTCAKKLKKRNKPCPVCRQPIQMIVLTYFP
Jurkat NFkB inh: inhibitors of the PMA/ionomycin-induced NF-kB reporter in Jurkat cells. PMA/ionomycin-induced NF-kB luciferase reporter, luminescence. inhibition, % at 4 µM. 330,000 compounds, 0.53% hits. AID 435003; in the data active = inhibition above about 50%
697 NFkB inh: inhibitors of the PMA/ionomycin-induced NF-kB reporter in 697 B cells. 697 B-cell NF-kB luciferase reporter, 16 h. inhibition, % at 4 µM. 330,000 compounds, 0.33% hits. AID 435022; in the data active = inhibition above about 35%
Gli-Sufu antag: blocks Gli-Sufu signaling in a luciferase reporter | AID 588413 | Sufu-KO-LIGHT fibroblasts, Gli luciferase reporter luminescence | 340,000 compounds, 0.74% hits | inhibition, % at 5 µM;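 active = inhibition above about 55%, limit read from the data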
Mdm2 MdmX conf: human Mdm2/MdmX binding inhibition, confirmed; shares compounds with Mdm2 MdmX PPI; luminescent assay; inhibition, % at 8 µM; 10,000 compounds, 55% hits; AID 489028; in the data active = inhibition above about 40%
FLuc counter: full-length luciferase inhibition in Mdm2/MdmX counter-screen; shares compounds with Mdm2 MdmX PPI; SaOS-2 full-length luciferase counterscreen, luminescence; inhibition, % at 8 µM; 6,200 compounds, 77% hits; AID 504607;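 active = mean inhibition at 8 µM reaching about 37%, which flags the compound as non-specific, limit read from the data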;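 also: p53-null SaOS-2 cells with luciferase driven by a doxycycline-inducible promoter; compound on cells about two nights before reading with doxycycline added after day one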
Large screens that a line does not name were inactive (follow-up assays come after a bar, where shown).

O=C(ONC1=NCCCCC1)c1cccc([N+](=O)[O-])c1	Mdm2 MdmX PPI 55.6 | Mdm2 MdmX conf inactive
FC(F)(F)c1cc(C(F)(F)F)c2ccc(N/N=C/c3ccccc3)nc2n1	none
CCCCCCOC(=O)C[N+](C)(C)CCOC1CC2CCC1(C)C2(C)C (centres undefined)	Mdm2 MdmX PPI 67 | Mdm2 MdmX conf 74 | FLuc counter inactive
Cc1cc(C)n(-c2cccc(CN(C)Cc3nc(-c4cnccn4)no3)c2)n1	none
CCC(=O)NC(c1ccco1)c1cc(Cl)c2ccccc2c1O (centres undefined)	none (no result: aSyn 5UTR inh, KLF5 inhibitor)
CNC[C@@H](C)NC[C@@H](Cc1ccccc1)NCCc1ccccc1	Mdm2 MdmX PPI 69 | Mdm2 MdmX conf inactive
COc1ccc(CCNC(=O)CCC(=O)n2ncc3ccc(Cl)cc32)cc1OC	none
CCc1ccc(NC(=O)CN(c2ccc3c(c2)OCO3)S(=O)(=O)c2c(C)noc2C)cc1	none
N=c1c(C(=O)NCC2CCCO2)cc2c(=O)n3ccccc3nc2n1Cc1ccccc1Cl (centres undefined)	Mdm2 MdmX PPI 64.1 | Mdm2 MdmX conf inactive
O=C(CCl)N1CCN(C(=O)C2COc3ccccc3O2)CC1 (centres undefined)	Mdm2 MdmX PPI 67 (no result: aSyn 5UTR inh, KLF5 inhibitor) | Mdm2 MdmX conf inactive
CCOc1ccccc1-c1nc(CN2CCN(C(=O)c3ccco3)CC2)c(C)o1	none
NS(=O)(=O)c1cccc(NC(=O)c2cccc(-c3ccc(O)cc3)c2)c1	Mdm2 MdmX PPI 64 | Mdm2 MdmX conf inactive
O=C(OCC(=O)N1CCC(Cc2ccccc2)CC1)c1cc(Br)ccc1O	none (no result: aSyn 5UTR inh, KLF5 inhibitor)
COc1cccc(CNC(=S)Nc2cc(C)ccc2C)c1	none
COc1ccc(C/C(N)=N/OC(=O)c2ccc(Cl)cc2)cc1	none
C/C(=N/NC(=O)c1cccs1)c1ccc(NC(=O)COc2ccc(Cl)cc2Cl)cc1	Mdm2 MdmX PPI 75 | Mdm2 MdmX conf inactive
O=C(c1ccnc(Cl)c1)N1CCCC(N2CCN(c3ccccc3F)CC2)C1 (centres undefined)	none
COc1cc(C(=O)Nc2ccc3nc(N4CCN(C)CC4)cc(C)c3c2)cc(OC)c1OC	Mdm2 MdmX PPI 53.0 | Mdm2 MdmX conf inactive
Oc1ccc(C[C@H]2CNCCN2CCCCC2CCCCC2)cc1	Mdm2 MdmX PPI 72 (no result: KLF5 inhibitor) | Mdm2 MdmX conf inactive
CC(C)(C)c1ccc(C(=O)Nc2ccc(O)c3c(=O)cc(-c4cccc(Cl)c4)oc23)cc1	none (no result: KLF5 inhibitor)
CC(C)(C)OC(=O)NCc1ccc(NC(=O)c2nc[nH]c2C(=O)NCCCNC(=O)c2[nH]cnc2C(=O)Nc2ccc(CNC(=O)OC(C)(C)C)cc2)cc1	Mdm2 MdmX PPI 86 (no result: aSyn 5UTR inh, KLF5 inhibitor) | Mdm2 MdmX conf inactive
COc1ccccc1C(NC(C)=O)c1c(O)ccc2ccc(O)cc12 (centres undefined)	none (no result: KLF5 inhibitor)
COc1ccc(-c2csc(NC(CO)c3nc4ccccc4n3Cc3ccc(C)cc3)n2)cc1 (centres undefined)	none (no result: KLF5 inhibitor)
CCN(C[C@H]1N[C@@](CC)(C(=O)OC)[C@H]2C(=O)N(Cc3ccccc3)C(=O)[C@@H]12)C(=O)Nc1ccc(Cl)cc1	Mdm2 MdmX PPI 60.4 (no result: aSyn 5UTR inh, KLF5 inhibitor) | Mdm2 MdmX conf 62.0 | FLuc counter 58.0
Cc1ccc(S(=O)(=O)c2nc(-c3ccccc3Cl)oc2N(C)C)cc1	Mdm2 MdmX PPI 56 | Mdm2 MdmX conf 72 | FLuc counter 73
O=C(NC1CCCc2c1cnn2-c1ccc(F)cc1F)c1ccccn1 (centres undefined)	none
Cc1ccc2nc(/C(C#N)=C/c3cn[nH]c3-c3ccc(F)cc3)[nH]c2c1	Mdm2 MdmX PPI 66 | Mdm2 MdmX conf 57 | FLuc counter 48
CCc1ccccc1NC(=S)/N=C(\N)Nc1nc(C)c2cc(C)ccc2n1	Mdm2 MdmX PPI 66.7 | Mdm2 MdmX conf 51.6 | FLuc counter 69.7
O=C(c1ccc(F)cc1)N1CCC2(CC1)NCCc1[nH]cnc12	none
COc1ccccc1NCC(O)Cn1c2ccccc2c2ccccc21 (centres undefined)	none
O=C(Nc1sc2c(c1C(=O)O)CCCC2)c1ccc(F)cc1	none
Cc1cc(Nc2nc3ccccc3nc2Cl)n(-c2ccccc2C)n1	none
CCOc1ccc(/C=C/C(=O)c2cc(Br)ccc(=O)c2O)cc1	none (no result: aSyn 5UTR inh, Mdm2 MdmX PPI, Jurkat NFkB inh, 697 NFkB inh)
CC1=Nc2ccccc2/C1=C/c1sc(=N)n(-c2nccs2)c1O	aSyn 5UTR inh 63, Mdm2 MdmX PPI 99 | Mdm2 MdmX conf 67 | FLuc counter inactive
Cc1ccccc1NC(=O)CSCc1cc(=O)n2ccsc2n1	none
O=c1cc(N2CCN(c3ccccc3)CC2)[nH]c(=O)n1-c1ccccc1Cl	none
CCN(CC)CCNC(=O)c1ccc(NC(=O)c2cn(-c3ccc(F)cc3)nc2-c2cccc(OC)c2)cc1	Mdm2 MdmX PPI 96 | Mdm2 MdmX conf 58 | FLuc counter inactive
N#CCC(=O)Nc1ccc(C(=O)NCc2ccccn2)cc1	none
Cc1ccc(N(CC(=O)NCc2ccc(F)cc2)S(=O)(=O)c2c(C)nn(C)c2C)cc1	Mdm2 MdmX PPI 64 | Mdm2 MdmX conf 63 | FLuc counter 63
O=C(NCCN1CCOCC1)c1ccc2c(c1)N(Cc1cccc(F)c1)C(=O)c1ccccc1S2	none
CCOc1ccc(NC(=O)CSc2ccc(-c3cccnc3)nn2)cc1	none
CCN1CCN(c2ccc(S(=O)(=O)N3CCCCC3)cc2NC(=O)/C=C/c2ccc(F)cc2)CC1	Mdm2 MdmX PPI 53.4 (no result: KLF5 inhibitor) | Mdm2 MdmX conf 45.0 | FLuc counter 86.8
Cc1ccc(N2C(=O)N3[C@H]4c5ccccc5OC[C@@H]4[C@@H](c4ccccc4)[C@@]3(C)C2=O)cc1	Mdm2 MdmX PPI 52 | Mdm2 MdmX conf inactive
Cc1nc(C(=O)NC2CC2)sc1C1(C)CC(c2cccc([N+](=O)[O-])c2)=NO1 (centres undefined)	none (no result: KLF5 inhibitor)
Cc1ccc(NC(=O)CCCN2C(=O)/C(=C/C=C/c3ccccc3)SC2=S)cc1	Mdm2 MdmX PPI 57 | Mdm2 MdmX conf 41 | FLuc counter 47
COc1cc(C(=O)NCCCNc2ccc([N+](=O)[O-])cc2)cc(OC)c1OC	none
COc1ccc(-c2cc(C)no2)cc1S(=O)(=O)N1CCN(c2cccc(C)c2)C(C)C1 (centres undefined)	Mdm2 MdmX PPI 52.9 | Mdm2 MdmX conf 45.0 | FLuc counter 61.4
COc1ccccc1NC(=O)c1ccccc1NS(=O)(=O)c1cccs1	none
CC(C)(C)c1ccc(C(=O)N/N=C/c2ccccn2)cc1	none
Cc1ccc(NC(=O)CCC(=O)N2CCC(C)CC2)c([N+](=O)[O-])c1	none
O=C(NC1CC1)C1CCN(S(=O)(=O)c2ccc(Cl)c([N+](=O)[O-])c2)CC1	Mdm2 MdmX PPI 97 (no result: aSyn 5UTR inh, KLF5 inhibitor) | Mdm2 MdmX conf 75 | FLuc counter 58
CC(C)(C)C(=O)NC1CC2CCCC(C1)N2C(=O)Nc1cccc(Cl)c1 (centres undefined)	none
Cn1c(=O)c(C#N)c(-c2ccc(F)cc2)c2cc(C(=O)c3cc(Cl)cc(Cl)c3O)cnc21	Mdm2 MdmX PPI 83 | Mdm2 MdmX conf 87 | FLuc counter inactive

Bioassay records (PubChem)
